Test results from PubChem BioAssay (Tox21).
A number with no mark means an inactive call. Active and inactive are the calls of the source. The call rests on the fitted dose curve; in most records, active means well fitted curve in the direction sought with a large enough effect in the repeat runs; inconclusive means weak or mixed curves; inactive means flat fitted curve, though single readings scatter.

Assay: qHTS assay to test for compound auto fluorescence at 535 nm (green) in HepG2 cells (AID 720675)
Settings: green autofluorescence 485/535 nm, 1 h; series mostly up to 91.3 µM; fluorescence, % of fluorescein control: at the top concentration
Source text: National Center for Advancing Translational Sciences [NCATS]
NIH Chemical Genomics Center [NCGC]
U.S. Environmental Protection Agency [EPA]
National Institutes of Environmental Health Sciences [NIEHS]
National Toxicology Program [NTP]
U.S. Food and Drug Administration [FDA]
Compound auto fluorescence often interferes with screening of the compound library against various biological targets and signaling pathways. Some of these compounds may have fluorophoric properties. Such properties may interfere with the assay outputs resulting in false positives and/or negatives. To decrease such complications and ensure the compound activities are relevant in terms of biological response, the Tox21 10K compound library was screened for auto fluorescence.
From the fluorophores used as reporter signals in our screening assays, the auto fluorescence equivalencies of compounds against three fluorophores have been evaluated: Triamterene, Fluorescein and Rose Bengal sodium for blue, green and red fluorescence, respectively. The fluorescence intensities were measured using Excitation/Emission wavelengths at 405/460nm, 485/535nm and 540/590nm for blue, green and red labels, respectively. This assay includes the green fluorescence data.
Tox21 Assay Protocol Summary:
2,000 HepG2 cells in 5 uL of culture medium (MEM containing 10% FBS) per well were dispensed into black wall/clear bottom 1536-well plates using a Multidrop Combi Dispenser (ThermoFisher Scientific, Waltham, MA). The assay plates were incubated overnight at 37 C to allow cell attachment to the well bottom, followed by the transfer of 23 nL compound or DMSO vehicle by a pintool work station (Kalypsys , San Diego, CA). After the assay plates were incubated for 1 hr at 37 C and 5% CO2, fluorescence intensities in the assay plates were measured by an Envision (PerkinElmer, Shelton, CT) plate reader using three labels for measuring blue, green and red fluorescence at […] 460, 535 and 590 nm respectively.
On the % scale 0 is the no-effect control and ±100 the full control effect.

Structure (SMILES) | fluorescence, % of fluorescein control | Potency
CCCCCCCCCCCC(=O)N(CC)CC | 0.0068% | 
CN(C)CCOC(c1ccccc1)c1ccccc1 (tested in a mixture with another compound) | -0.0575% | 
CCN=C1C=CC(=C(c2ccc(N(CC)CC)cc2)c2ccc(N(CC)CC)cc2)c2ccccc21 | -0.804% | 
c1cc2c3c(c1)ccc1cccc(c13)C2 | -0.142% [at 95.7 µM] | 
COC(=O)NCCC[Si](OC)(OC)OC | -0.0219% | 
Cc1nc(Nc2ncc(C(=O)Nc3c(C)cccc3Cl)s2)cc(N2CCN(CCO)CC2)n1 | 0.0431% [at 46 µM] | 
CCO[Si](CCCSSSSCCC[Si](OCC)(OCC)OCC)(OCC)OCC | 0.0984% | 
Brc1ccccc1-c1ccccc1 | -0.219% | 
CC(C)=C1CC[C@@H](C)CC1=O | -0.0459% | 
CC(C)c1ccc(O)c(C(C)C)c1 | 0.112% | 
CSc1ccc2c(c1)N(CCC1CCCCN1C)c1ccccc1S2 (stereo not given) |  | inactive
O=C1NCN(c2ccccc2)C12CCN(CCCC(c1ccc(F)cc1)c1ccc(F)cc1)CC2 | -0.0487% [at 46 µM] | 
CCCSS/C(CCO)=C(\C)N(C=O)Cc1cnc(C)nc1N | 0.0121% [at 46 µM] | 
CC1CCCNC1 (stereo not given) | -0.0444% | 
Cc1cc(Nc2ccc(O)cc2)ccc1N | -0.0723% | 
C=C1C(C)(C)[C@@]2(Cl)C(Cl)[C@]1(Cl)C(Cl)(Cl)C2(Cl)Cl (stereo not given in full) | 0.0346% | 
CCCCCCCC/C=C/CCCOC(C)=O | 0.0259% | 
N[C@@H](CSSC[C@H](N)C(=O)O)C(=O)O | -0.0903% [at 46 µM] | 
CC1=C(/C=C/C(C)=C/C=C/C(C)=C/C(=O)Nc2ccc(O)cc2)C(C)(C)CCC1 |  | inactive
O=C(Nc1ccc(Cl)c(Cl)c1)c1cc(Cl)cc(Cl)c1O | 0.0326% | 

Structure (SMILES) | fluorescence, % of fluorescein control | Potency
CCc1cccc(C)c1 | -0.194% [at 95.7 µM] | 
CC1=C(/C=C/C(C)=C/C=C/C(C)=C\C=O)C(C)(C)CCC1 | 0.266% | 
CC(CN(C)C)CN1c2ccccc2CCc2ccccc21 (stereo not given) | -0.198% [at 18.6 µM] | 
Oc1ccc(-c2ccc(O)cc2)cc1 | 0.013% | 
C[C@@H]1CC[C@H]2C(C)(C)[C@H]3C[C@@]12CC[C@@]3(C)O | 0.0221% | 
C[C@@]12C(=O)OC(=O)[C@]1(C)C1CCC2O1 | -0.0054% [at 18.6 µM] | 
c1ccc(Nc2cccc3ccccc23)cc1 |  | inactive
CN1[C@@H]2CC[C@@H]1CC(OC(=O)C(CO)c1ccccc1)C2 (stereo not given in full) | -0.0042% [at 46 µM] | 
C/C=C/C(=O)Oc1c(CCCCCC(C)C)cc([N+](=O)[O-])cc1[N+](=O)[O-] | 0.158% | 
CCN(CC)CCOc1ccc(C(O)(Cc2ccc(Cl)cc2)c2ccc(C)cc2)cc1 (stereo not given) | 0.16% [at 46 µM] | 
Cc1cc2c(C(C)C)c(O)c(O)c(C=O)c2c(O)c1-c1c(C)cc2c(C(C)C)c(O)c(O)c(C=O)c2c1O | -0.123% [at 46 µM] | 
CCN(CC)CCOC(=O)C1(C2CCCCC2)CCCCC1 | -0.0017% [at 46 µM] | 
C=CC(=O)OCCOCC(CC)(COCCOC(=O)C=C)COCCOC(=O)C=C | 0.06% [at 95.7 µM] | 
NC(=O)C(=O)N/N=C/c1ccc([N+](=O)[O-])o1 | 0.0193% [at 46 µM] | 
CCCCOc1ccc(C(=O)CCN2CCCCC2)cc1 | 0.0117% [at 18.6 µM] | 
O=C(Nc1ccc(Cl)cc1)Nc1ccc(Cl)c(C(F)(F)F)c1 | 0.0281% [at 46 µM] | 
c1cc(OCC2CO2)cc(OCC2CO2)c1 (stereo not given) | -0.103% | 
NC(=O)c1nc(-c2cccc(-c3cc(F)ccc3OCC(F)(F)C(F)(F)F)c2)n[nH]1 | 0.128% | 
CCCCCCCCCCCCCOP(=O)(O)O | -0.042% | 
COCC(=O)O[C@]1(CCN(C)CCCc2nc3ccccc3[nH]2)CCc2cc(F)ccc2[C@@H]1C(C)C | 0.11% [at 46 µM] | 
